Data from PubChem BioAssay AID485341 (National Center for Advancing Translational Sciences (NCATS), 2010).
In all, about 330,000 compounds went through this assay and about 1,700 (0.52%) were called active. Only a selection was taken, and actives are over-represented in it overall. A number with no mark means an inactive call. Calls follow the shape of the dose curve; as a rule, active = well fitted inhibition curve with a large enough effect; inconclusive = small, poorly fitted or top-dose-only effect; inactive = no such curve, though single readings can be large or run the other way.

Target: Beta-lactamase (Escherichia coli (strain K12)) (UniProt P00811)
Test: qHTS Inhibitors of AmpC Beta-Lactamase (assay without detergent); also: nearly all actives have a fitted effect of over 20% in size
Conditions: AmpC nitrocefin hydrolysis, absorbance 480 nm, 0.0001% Triton; series mostly up to 57.1 µM; activity change, negative = inhibition: at the top concentration
Method: NIH Molecular Libraries Probe Production Network [MLPCN] NIH Chemical Genomics Center [NCGC] Assay Provider: Professor Brian Shoichet, UCSF Assay Overview: This aggregation profiling approach exploits the sensitivity of aggregate formation to detergent. Inhibition of b-lactamase is measured in the presence and absence of 0.01% Triton X-100. This particular assay had the prescence of 0.01% Triton X-100. See Pubchem assay "Promiscuous and Specific Inhibitors of AmpC Beta-Lactamase (assay without detergent)" for related screen. Compounds that inhibit only in the absence of detergent are considered likely promiscuous aggregators. A screen of 1,030 compounds was performed in Brian Shoichet's lab in 96-well format. AmpC activity was measured by following the absorbance at 480 nm. Nitrocefin is a chromogenic substrate: while nitrocefin is yellow (lmax 390 nm), the product of its hydrolysis is red (lmax 486 nm, 17,000 M-1). AmpC beta lactamase was provided by Shoichet Lab, UCSF.
Buffer: 20 mM phosphate buffer, pH 7.0 Triton X-100: No Detergent screen: 0.0001%, Detergent screen: 0.01%. Reagents/Controls: Buffer in columns 3 and 4 as negative control (no enzyme). 5.3 nM AmpC in columns 1, 2, 5-48. Titration of UCSF compound 9 control (from 10 mM, then 1:2) pin-transferred to column 2. Column 1 is neutral (100% activity). Assay Steps: Six uL of reagents were dispensed to 1536-well Greiner black clear bottom plates. Compounds and controls (23 nL) were transferred via Kalypsys PinTool. The plates were incubated for 15 min at room temperature, and then 2 uL of 800 uM solution of nitrocefin was added to start the reaction. The plates were immediately transferred to and read every 20 seconds for 4 min on ViewLux (Perkin-Elmer) High-throughput CCD imager using 480 nm absorbance protocol. During dispense, reagent bottles were kept submerged into 4 deg C water bath. Keywords: NIH Roadmap, MLSCN, MLI, MLSMR, qHTS, NCGC, AmpC Beta-Lactamase, Aggregation
Potency is read from the fitted curve at half-maximal effect.

Chain of Beta-lactamase (Escherichia coli (strain K12)) (P00811 whole entry, looked up): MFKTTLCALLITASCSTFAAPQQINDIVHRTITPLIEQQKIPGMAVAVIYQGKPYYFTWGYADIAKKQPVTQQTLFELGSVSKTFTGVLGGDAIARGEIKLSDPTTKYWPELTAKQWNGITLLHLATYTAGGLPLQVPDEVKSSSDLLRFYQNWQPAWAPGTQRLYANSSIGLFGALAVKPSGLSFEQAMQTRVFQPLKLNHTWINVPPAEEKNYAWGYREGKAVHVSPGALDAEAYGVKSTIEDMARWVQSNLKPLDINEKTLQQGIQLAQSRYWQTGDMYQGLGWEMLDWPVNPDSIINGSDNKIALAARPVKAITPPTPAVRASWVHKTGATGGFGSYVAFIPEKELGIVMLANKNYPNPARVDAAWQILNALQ

Row | SMILES | activity change, negative = inhibition [%] | Potency
1 | CN(C)/C=C(/C(=O)c1ccc(Cl)cc1)S(=O)(=O)c1ccccc1 | -15.6 | –
2 | CN(C)/C=C(/C(=O)c1ccc(F)cc1)S(=O)(=O)c1ccc(F)cc1 | – | 12.6 µM (active)
3 | CCc1ccc(NC(=O)COC(=O)c2cccs2)cc1 | -24.7 | –
4 | C=CCNC(=O)c1csc(-c2ccccc2)n1 | -25.3 | –
5 | CN(C)/C=C(/C(=O)c1ccccc1)S(=O)(=O)c1ccc(Cl)cc1 | -33.1 | –
6 | CN1CCN(Cc2nc3c(c(=O)n(C)c(=O)n3C)n2Cc2cccc3ccccc23)CC1 | 19.2 | –
7 | COc1cccc(NC(=O)COc2cccnc2[N+](=O)[O-])c1 | -40.6 | –
8 | COc1ccccc1NC(=O)[C@H](COCc1ccccc1)NC(=O)OC(C)(C)C | 0.197 | –
9 | CCC(c1nnc(SCC(=O)NNC(=O)c2ccccc2)n1Cc1ccccc1)N(C)C (stereo not given) | 1.21 | –
10 | COc1cccc(NC(=O)CCc2nnc3ccc(N4CCC(C)CC4)nn23)c1 | 125 | –
11 | CCOC(=O)N1CCN(Cc2nc3c(c(=O)n(C)c(=O)n3C)n2Cc2ccccc2)CC1 | -89.9 | –
12 | Cc1ccccc1CN1CCNC(=O)C1CC(=O)NCCC1=CCCCC1 (stereo not given) | 99.3 | –
13 | CC(C)N(c1ccccc1)c1ncnc(NCCC(=O)O)c1[N+](=O)[O-] | – | 0.316 µM (active)
14 | COC(=O)c1cc(C(=O)OC)cc(N2C(=O)CC(N3CCN(c4ccccc4)CC3)C2=O)c1 (stereo not given) | 11.2 | –
15 | C[C@@H](NC(=O)OC(C)(C)C)c1nnc(S(=O)(=O)Cc2ccccc2)o1 | – | 10 µM (active)
16 | COc1ccc(S(=O)(=O)NC(CC(=O)NCc2ccccc2OC)c2ccco2)cc1 (stereo not given) | – | 0.316 µM (active)
17 | O=C(O)CCCN1C(=O)C2C3c4ccccc4C(c4ccccc43)[C@@H]2C1=O (stereo not given in full) | -5.32 | –
18 | COc1ccccc1NC(=O)COc1ccc(C(=O)OCC(=O)N(C(C)C)C(C)C)cc1OC | 108 | –
19 | Cc1c(NC(=O)CN2C(=O)C(=O)N(Cc3ccccc3)C2=O)c(=O)n(-c2ccccc2)n1C | -15.6 | –
20 | CC1CN(Cc2nc3c(c(=O)n(C)c(=O)n3C)n2Cc2cccc(Cl)c2)CC(C)O1 (stereo not given) | – | 44.7 µM (active)
21 | C=CCNC(=O)COc1coc(CN2CCN(Cc3ccccc3)CC2)cc1=O | 48.1 | –
22 | C=CCn1c(SCCOc2ccc(OC)cc2)nnc1C(NC(=O)c1ccc(OC)cc1)C(C)C (stereo not given) | 3.24 | –

Row | SMILES | activity change, negative = inhibition [%] | Potency
23 | COc1cc(Cl)c(S(=O)(=O)N2CCN(Cc3ccc4c(c3)OCO4)CC2)cc1Cl | 3.51 | –
24 | CCc1ccccc1NC(=O)CSc1nnc([C@@H](NC(=O)OC(C)(C)C)C(C)CC)o1 (stereo not given in full) | -2.18 | –
25 | O=C(CN1C(=O)/C(=C\c2ccccc2F)SC1=S)Nc1nc2ccccc2s1 | -33.9 | –
26 | CSc1sc(C(=O)NNC(=O)c2ccc(Cl)cc2)c2c1C=CCC2 | -47 | –
27 | COc1cc(CO)ccc1OCC(=O)Nc1cccc2ccccc12 | – | 14.1 µM (active)
28 | O=C(CCCN1C(=O)/C(=C\c2ccco2)SC1=S)Nc1cccc2ccccc12 | – | 11.2 µM (active)
29 | COc1cccc(-c2coc3cc4oc(=O)c(CC(=O)O)c(C)c4cc23)c1 | -22.6 | –
30 | O=C(COC(=O)c1ccc(NS(=O)(=O)c2cccs2)cc1O)Nc1ccc(F)cc1 | – | 14.1 µM (active)
31 | COc1cc(NC(=S)NNC(=O)CC(C)C)c(OC)cc1Cl | -27 | –
32 | O=C(CN1C(=O)/C(=C\c2ccc(C(F)(F)F)cc2)Sc2ccccc21)NCc1ccco1 | – | 10 µM (active)
33 | Cc1ccc(C(C)NC(=O)Cn2nc(C)c([N+](=O)[O-])c2C)cc1 (stereo not given) | -16.3 | –
34 | COc1ccc(Cn2c(=S)[nH]c3cc(C(=O)NCCCN4CCOCC4)ccc3c2=O)cc1 | 35.1 | –
35 | O=C(CC(NS(=O)(=O)c1ccc(Cl)cc1)c1ccco1)NC1CCCC1 (stereo not given) | -46.4 | –
36 | Cc1ccc(OCC(=O)NC(C)c2ccccc2)c([N+](=O)[O-])n1 (stereo not given) | 7.38 | –
37 | COc1ccc(CCN2C(=O)N(c3ccc(OC)cc3)C(=O)C2CC(=O)Nc2ccc(OC)cc2)cc1 (stereo not given) | -11.7 | –
38 | O=C1CC(=O)N(Cc2ccccc2)C(=O)N1CCCCCCN1C(=O)CC(=O)N(Cc2ccccc2)C1=O | – | 7.08 µM (active)
39 | Cn1c(Cc2csc(N)n2)nnc1SC/C=C/c1ccccc1 | -22.6 | –
40 | Cc1cccc(N2C(=O)CC(SC(N)=Nc3ccccc3)C2=O)c1 (stereo not given) | -10.7 | –
41 | CC(=O)N/C(=C/c1ccc(OC(F)F)cc1)C(=O)O | -19.8 | –
42 | CCN1CCN(CC(=O)c2cc(OC)c(OC)c(OC)c2)CC1 | -9.84 | –
43 | O=C1/C(=C\c2ccccc2Cl)SC(=S)N1CCC(=O)N1CCCc2ccccc21 | -9.24 | –
44 | C=CCNC(=O)c1sc(SC)cc1-c1ccc(Cl)cc1 | – | 1 µM (active)

Row | SMILES | activity change, negative = inhibition [%] | Potency
45 | COc1ccc(C2N3CC(C)(C)CN23)cc1 (stereo not given) | -13.2 | –
46 | CN(CC(=O)NCC(c1ccccc1)N1CCCC1)S(=O)(=O)c1ccc(Cl)cc1 (stereo not given) | 96.8 | –
47 | CCc1ccc(Oc2nc([N+](=O)[O-])nn2C)cc1 | -10.1 | –
48 | CCN=C1S/C(=C\c2cc(Br)ccc2OCC(=O)OCC)C(=O)N1CC | 3.25 | –
49 | O=C(COC(=O)c1ccc(O)cc1O)NNC(=O)c1cccs1 | -14.2 | –
50 | O=C(CCCN1C(=O)/C(=C\c2ccccc2)SC1=S)Nc1ccccc1O | – | 11.2 µM (active)
51 | COC(=O)c1ccccc1SC1CC(=O)N(c2cccc(C)c2)C1=O (stereo not given) | – | 7.08 µM (active)
52 | O=C(CCCN1C(=O)/C(=C/c2cccs2)SC1=S)Nc1ccc(O)cc1 | -43.8 | –
53 | C=CCn1c(C2CC(=O)N(c3ccc(C)cc3)C2)nc2ccccc21 (stereo not given) | 8.29 | –
54 | CCCCn1c(=S)[nH]c2ccccc2c1=O | -26.7 | –
55 | COc1ccc(/C=C2/SC(=O)N(CCCCCC(=O)Nc3ccccc3C(=O)O)C2=S)cc1 | -28.7 | –
56 | CC(C)c1ccc(N(C(=O)c2ccco2)C(C(=O)NC2CCCC2)c2cccnc2)cc1 (stereo not given) | 30.8 | –
57 | O=C(CC1CCCCC1)NCc1ccco1 | -0.34 | –
58 | COc1ccccc1CNC(=O)COC(=O)CNS(=O)(=O)c1ccc(NC(C)=O)cc1 | -14.1 | –
59 | O=S(=O)(c1cccc2nonc12)N1CCN(c2cccc(Cl)c2)CC1 | -29.9 | –
60 | Cc1cc(C)n(-c2ccc3nncn3n2)n1 | -5.01 | –
61 | CC(=O)c1ccccc1NC(=O)CC1(CC(=O)O)CCCCC1 | -18.6 | –
62 | COc1ccc(OCCCC(=O)Nc2cccc(S(=O)(=O)N3CCCCCC3)c2)cc1 | -8.29 | –
63 | O=c1c2ccccc2[nH]c(=S)n1CCN1CCC(=C(c2ccc(F)cc2)c2ccc(F)cc2)CC1 | – | 3.16 µM (active)
64 | O=C(CN1C(=O)/C(=C/c2ccccc2F)Sc2ccccc21)NCc1cccnc1 | 131 | –
65 | COc1ccc(N(CC(=O)Nc2cccc3ccccc23)S(C)(=O)=O)c(OC)c1 | 33.5 | –
